# EPAC2 antagonist = qHTS for Antagonist of cAMP-regulated guanine nucleotide exchange factor 2 (EPAC2): primary screen. Rap guanine nucleotide exchange factor 4 (Homo sapiens), Q8WZA2. EPAC2 GEF exchange of Rap1B-BODIPY-GDP, fluorescence. Potency, µM (doses to about 114 µM), for the others: at the highest dose activity, negative = inhibition, most hits filed as inhibitors. 360,000 tested, 0.18% active; also: % is scaled to controls: 0 for no effect and ±100 for the full control effect; nearly all actives have a fitted effect of over 45% in size
# EPAC1 antag = qHTS for Antagonist of cAMP-regulated guanine nucleotide exchange factor 3 (EPAC1): primary screen | Rap guanine nucleotide exchange factor 3 (Homo sapiens), O95398 | 360,000 tested, 0.14% active | Potency, µM (doses to about 115 µM), for the others: top-dose activity change, negative = inhibition, actives largely listed as inhibitors | AID 720709, 2013 | EPAC1 GEF assay, Rap1b-BODIPY-GDP exchange fluorescence;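 also: plate controls were vehicle for no effect and positive control for full effect; nearly all actives have a fitted effect of over 50% in size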
# EPAC2 agonist = qHTS for Agonist of cAMP-regulated guanine nucleotide exchange factor 4 (EPAC2): primary screen; EPAC2 activation, biochemical qHTS; response scale: 100% = 6.5 mM cAMP response; Rap guanine nucleotide exchange factor 4 (Homo sapiens), Q8WZA2; 360,000 tested, 0.079% active; Potency, µM (top dose mostly 154 µM), for inactives: at the top dose activation, most hits filed as activators; also: nearly all actives have a fitted effect of over 50% in size
#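 In this primary screen, activation is scored as increased exchange of BODIPY-GDP from Rap1B by 100 nM EPAC2, with 50 uM GDP as competitor. Signal is normalized to the 6.5 mM cAMP agonist control.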
# EPAC1 ag = qHTS for Agonist of cAMP-regulated guanine nucleotide exchange factor 3 (EPAC1): primary screen; Rap guanine nucleotide exchange factor 3 (Homo sapiens), O95398; EPAC1 agonist qHTS, biochemical assay; response scale: 100% = response to 6.5 mM cAMP; Potency, µM (titrated, usually from 154 µM), inactives show at the top dose activation, hits mostly activators; 360,000 tested, 0.073% active; also: nearly all actives have a fitted effect of over 60% in size
#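 Multi-concentration qHTS readout: loss of Rap1B-bound BODIPY-GDP fluorescence driven by 100 nM EPAC1 with excess GDP (50 uM), monitored kinetically at room temperature; agonist response expressed relative to 6.5 mM cAMP.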
# Rango-impB inh = qHTS Assay for Inhibitors of Rango (Ran-regulated importin-beta cargo) - Importin beta complex formation; AID 540263, 2011; 340,000 tested, 0.031% active; Rango CFP/YFP FRET sensor + importin beta, 45 min; Potency, µM (highest dose often 92.2 µM), for inactives: at the highest dose inhibition of complex formation; calls by dose curve;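 also: 0% = DMSO wells and 100% = buffer wells lacking importin beta; nearly all actives have a fitted effect of over 15% in size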
# Target sequence (Q14974 whole entry, looked up): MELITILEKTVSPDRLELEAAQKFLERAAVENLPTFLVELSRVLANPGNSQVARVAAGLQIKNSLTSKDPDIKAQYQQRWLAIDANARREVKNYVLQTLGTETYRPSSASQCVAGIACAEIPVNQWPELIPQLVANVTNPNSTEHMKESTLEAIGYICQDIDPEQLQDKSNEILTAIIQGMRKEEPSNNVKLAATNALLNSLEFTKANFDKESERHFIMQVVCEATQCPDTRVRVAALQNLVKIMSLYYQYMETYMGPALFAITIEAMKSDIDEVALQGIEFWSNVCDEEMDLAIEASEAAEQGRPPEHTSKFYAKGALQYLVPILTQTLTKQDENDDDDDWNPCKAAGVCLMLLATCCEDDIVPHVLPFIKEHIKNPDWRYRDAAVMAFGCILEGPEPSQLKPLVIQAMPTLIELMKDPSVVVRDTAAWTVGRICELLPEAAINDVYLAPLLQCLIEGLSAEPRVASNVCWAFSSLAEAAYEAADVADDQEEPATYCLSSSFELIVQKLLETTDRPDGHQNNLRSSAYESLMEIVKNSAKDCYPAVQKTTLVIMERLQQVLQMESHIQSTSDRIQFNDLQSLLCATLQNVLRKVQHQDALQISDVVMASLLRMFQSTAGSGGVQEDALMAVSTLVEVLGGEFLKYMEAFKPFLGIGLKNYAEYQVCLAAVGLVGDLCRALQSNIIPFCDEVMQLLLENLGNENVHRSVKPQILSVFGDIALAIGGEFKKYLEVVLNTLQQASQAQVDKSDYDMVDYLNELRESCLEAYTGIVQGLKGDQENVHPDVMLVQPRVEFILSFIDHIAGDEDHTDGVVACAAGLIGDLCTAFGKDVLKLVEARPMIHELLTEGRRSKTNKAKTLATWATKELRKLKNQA
#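 FRET biosensor Rango (snurportin 1 IBB between N-terminal EYFP and C-terminal Cerulean), 50 nM in PBS/1 mM DTT/0.02% Tween-20/0.1% BSA, preincubated 5 min RT with compound; 0.125 microM importin beta added, 45 min RT, CFP/YFP FRET ratio read.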
# Rango release inh = qHTS Assay for Inhibitors of RanGTP induced Rango (Ran-regulated importin-beta cargo) - Importin beta complex dissociation; Biochemical FRET Rango-importin beta, RanGTP-induced dissociation; Potency, µM (highest dose often 46.1 µM), for inactives: top-dose activity change, negative = inhibition; 340,000 tested, 0.071% active; AID 540253, 2011; calls by dose curve; also: % of control where 0% means no effect; nearly all actives have a fitted effect of over 45% in size
#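 Compounds sat 5 min at room temperature with 0.1 uM Rango biosensor plus 0.25 uM importin beta, then FRET pre-read. RanGTP-RCC1 (0.6 uM Ran, 2mM GTP, 0.2 uM RCC1) added for 45 min, and the CFP/YFP post-read measured blocked complex dissociation.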
# * = called active by the depositor; ? = inconclusive; . = no result shown; [ ] = another dose, or the depositor's remark. Only some compounds are listed: those with a hit (about 0.48% of all), similar ones and a draw of the others. Unless noted, calls follow the shape of the dose curve; as a rule, active = well fitted curve in the direction sought with a large enough effect; inconclusive = small, poorly fitted or top-dose-only effect, or another doubt; inactive = no such curve, though single readings can be large; an effect the other way counts as inactive or inconclusive. Potency is read from the fitted curve at half-maximal effect.
SMILES,EPAC2 antagonist,EPAC1 antag,EPAC2 agonist,EPAC1 ag,Rango-impB inh,Rango release inh
COc1ccc2[nH]c3c4c(ccc3c2c1)C(=O)C=CC4=O,-3.2%,3.6%,-2.2%,4.0%,?,4.61µM*
CC1=C(C(=O)OCc2ccc3c(c2)OCO3)C(c2ccccc2OCc2ccccc2)NC(=O)N1 (stereo unspecified),-1.0%,-4.4%,-8.2%,8.5%,?,1.9%
Nc1nc(-c2ccccc2)cn1N,6.0%,-11.9%,10.1%,4.4%,?,20.6µM*
O=C(COc1ccccc1[N+](=O)[O-])Nc1cccc(C(=O)Nc2ccccc2C(=O)O)c1,-8.5%,70.8µM*,1.6%,-5.2%,5.6%,-1.8%
N=c1c(S(=O)(=O)c2ccc(Br)cc2)cc2c(=O)n3ccccc3nc2n1C1CCCC1,79.4µM*,-5.9%,-0.7%,0.7%,-2.9%,22.0%
Cc1ccc(C2CC(c3cccs3)=NN2C(=O)CSc2nc(=O)n3cc(C)ccc3n2)cc1 (stereo unspecified),7.2%,-10.4%,7.7%,112µM*,0.3%,17.6%
O=C(/C=C/c1ccco1)Nc1cccc(C(=O)Nc2ccccc2C(=O)O)c1,-8.8%,50.1µM*,-7.2%,-7.7%,?,-9.1%
CC1(C(=O)Nc2cccc(C#N)c2)CCN1C(=O)C1(c2ccccc2)CC1 (stereo unspecified),9.1%,-3.7%,5.6%,-6.8%,.,.
CCN1C(=O)/C(=C/c2ccc(OCc3ccc(C(=O)O)cc3)c(Cl)c2)NC1=S,26.2%,89.1µM*,10.8%,4.1%,?,?
Cc1cccn2c(=O)c3cc(C#N)c(=N)n(CCN4CCOCC4)c3nc12,-2.1%,9.7%,9.0%,11.1%,?,8.2µM*
Nc1nc(-c2ccccc2)cn1/N=C/c1ccccc1,-1.8%,-15.7%,11.5%,12.2%,4.2%,5.7%
Cc1c(O)nc(SCC(=O)Nc2ccc3c4c(cccc24)CC3)n(-c2ccccc2)c1=O,-7.3%,20.7%,0.0%,-2.6%,3.3%,0.0%
Cc1cc(CSc2ccc(Cl)cc2)ccc1N,15.8µM*,-3.6%,16.5%,5.6%,0.1%,5.3%
O=C(Nc1ccc(S(=O)(=O)Nc2nccs2)cc1)c1cc(-c2ccccn2)nc2ccccc12,-11.8%,70.8µM*,2.0%,16.7%,-2.0%,0.5%
C=CCOC(=O)C1=C(C)NC(=O)NC1c1ccc(OC(=O)c2ccco2)c(OC)c1 (stereo unspecified),3.5%,-4.8%,-7.1%,6.0%,-2.7%,-0.4%
CCOC(=O)C1CCCCN1Cc1cccc(OCc2ccccc2)c1 (stereo unspecified),-10.8%,-0.9%,13.0%,0.7%,-0.9%,13.1%
COc1ccc(-c2nc3n(c(=O)c2C#N)CCS3)cc1,-3.6%,?,12.6%,2.9%,?,17.4%
CCOC(=O)C(Sc1cc(-c2ccccc2)nc2ncnn12)C(C)=O (stereo unspecified),-1.7%,-9.7%,5.2%,2.4%,?,11.6µM*
CCN1CCN(Cc2c(O)ccc3c(=O)c(-c4ccccc4OC)coc23)CC1,-0.2%,-4.3%,5.6%,6.5%,-0.8%,3.0%
N=c1c(S(=O)(=O)c2ccccc2)cc2c(=O)n3ccccc3nc2n1C1CCCC1,-12.8%,9.6%,13.3%,-1.5%,?,?
c1ccc2c(c1)oc1c(-c3ccc4nccn4c3)cccc12,10µM*,-3.8%,17.7%,15.4%,.,.
CCN1CCN(Cc2c(O)ccc3c2O/C(=C\C=C\c2ccccc2OC)C3=O)CC1,88.6%,45.9%,?,56.2µM*,?,?
CCCCCCCCN1C(=O)[C@H](CC(=O)N2CCC(c3ccccc3)CC2)C[C@@]2(C(=O)OC)CC(C)(C)CC=C12,-12.6%,-1.8%,3.5%,-4.2%,.,.
Cc1cc2c(cc1C)-n1nnnc1C(N1CCN(C(=O)OCc3ccccc3)CC1)C(=O)N2 (stereo unspecified),-2.0%,-24.2%,10.4%,?,.,.
O=C(CSc1nc2ccsc2c(=O)n1CC1CCC(C(=O)O)CC1)c1ccc(Cl)cc1 (stereo unspecified),-14.4%,56.2µM*,18.7%,?,-7.0%,6.7%
SMILES,EPAC2 antagonist,EPAC1 antag,EPAC2 agonist,EPAC1 ag,Rango-impB inh,Rango release inh
COc1cc(/C=C2/SC(=S)N(CC(=O)O)C2=O)ccc1OC(=O)c1cccs1,?,79.4µM*,12.2%,-8.3%,-3.6%,2.6%
O=C(Nc1cc(C(=O)Nc2ccccc2C(=O)O)cc(C(=O)Nc2ccccc2C(=O)O)c1)c1ccccc1,-11.9%,10µM*,11.7%,2.6%,3.6%,0.0%
CCCNC(=O)C1(C)CCN(C(=O)c2ccc(C)c(F)c2)C1 (stereo unspecified),-1.0%,7.9%,8.2%,-4.8%,.,.
Cc1cc(=O)oc2cc(NS(=O)(=O)c3ccccc3)ccc12,2.7%,11.3%,1.4%,-2.8%,-11.0%,16.4µM*
COC(=O)c1ccc(-c2nc(CN3CCN(C(=O)c4ccco4)CC3)c(C)o2)cc1,-6.8%,-10.2%,11.5%,7.2%,.,.
O=C(Cn1cc([N+](=O)[O-])cn1)NC1CCCCCC1,11.2%,-2.2%,-3.1%,0.5%,?,1.7%
CCN(CC)c1ccc2c(-c3ccc(S(=O)(=O)O)cc3S(=O)(=O)[O-])c3ccc(=[N+](CC)CC)cc-3oc2c1,?,32.3%,?,63.1µM*,?,?
Cc1c2ccccc2nc2c(F)c(NCCO)c(F)c(F)c12,-4.2%,28.2µM*,-6.4%,7.5%,?,?
CCN(Cc1ccc(C#CCCO)cc1)CC1CCCN(CCc2cccc(F)c2)C1 (stereo unspecified),-10.9%,?,4.2%,-9.8%,0.1%,2.2%
COc1cc(/C=C/[N+](=O)[O-])ccc1OCc1cccc(C(=O)O)c1,22.4µM*,?,17.8%,8.3%,?,3.2%
CCSc1nnc(-c2ccncc2)o1,-2.9%,-1.3%,2.1%,-2.2%,-4.8%,4.2%

# Source: PubChem (National Center for Advancing Translational Sciences (NCATS))
